The structures appear in SMILES notation. Inconclusive results are not listed. Activity calls are given as the source filed them. Calls follow the shape of the dose curve; as a rule, active = well fitted cell-killing curve with a large enough effect; inconclusive = small, poorly fitted or top-dose-only effect, or effect the other way; inactive = no such curve, though single readings can be large or run the other way.
Potency is read from the fitted curve at half-maximal effect.

The assay is described as follows: Viability qHTS for spleen associated tyrosine kinase inhibitor (SYKi) drug resistant MV4-11 cells (AID 1963824). Also: nearly all actives have a fitted effect of over 35% in size. The conditions noted are these: SYKi-resistant MV4-11 viability, CellTiter-Glo, 72 h; series mostly up to 45 µM. Summed up: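 SYK-inhibitor-resistant MV4-11 AML cells were seeded at 500 per well onto compound and cultured 72 hours (37 °C, 5% CO2). CellTiter-Glo was then added, and after 10 min at room temperature, luminescence gave viability.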
For orientation: In qHTS, concentration-response curves come from the screen itself.
Consider `COc1cc(OC)cc(N2CCN(C(=O)Nc3nc4cc(F)ccc4nc3OC)CC2)c1`, for which the Potency was 1050 nM (active).

On to `OC[C@H]1O[C@@H](O[C@H]2[C@H](O)[C@@H](CO)O[C@@H](OCc3ccccc3)[C@@H]2O[C@@H]2OC[C@](O)(CO)[C@H]2O)[C@H](O)[C@@H](O)[C@@H]1O`, for which the Potency entry was “inactive”.

In the case of `COc1nc2ccc(Br)cc2cc1[C@@H](c1ccccc1)[C@@](O)(CCN(C)C)c1cccc2ccccc12`, the Potency is 9200 nM (active).

Take `CCOc1nc2c(N)ncnc2n1CC`: the Potency result is “inactive”.

On to `CC(=O)c1c(O)cc(O[C@@H]2O[C@H](CO)[C@@H](O)[C@H](O)[C@H]2O)cc1O`, for which the Potency entry is “inactive”.

For the compound `O=S(c1cc(Cl)cc(Cl)c1O)c1cc(Cl)cc(Cl)c1O`, the Potency result is “inactive”.

Regarding `C/C1=C\CCC2=CC(OC2=O)C(C)(C)/C=C/C1=O` (centres undefined), the Potency is 2310 nM (active).

As for `C=CS(=O)(=O)NC1CCN(C(=O)CNc2cc(I)c(Cl)cc2OC)CC1`, the Potency was 2060 nM (active).

For `CCN1CCN(Cc2ccc(-c3cc4c(NC(C)c5ccccc5)ncnc4[nH]3)cc2)CC1` (centres undefined), the Potency was 1300 nM (active).

As to `C=C1C(=O)O[C@@H]2C3=C(C)CCC[C@]3(C)CC[C@@]12O`, the Potency was 731 nM (active).

On to `Cc1ccc(C(=O)Nc2noc3ccccc23)cc1`, for which the Potency is 10300 nM (active).

For `C[C@@H]1C/C=C/C=C\C=C\C=C\[C@H](O[C@@H]2O[C@H](C)[C@@H](O)[C@H](N)[C@@H]2O)C[C@@H]2O[C@](O)(C[C@@H](O)C[C@H]3O[C@@H]3/C=C/C(=O)O1)C[C@H](O)[C@H]2C(=O)O`, the Potency entry is “inactive”.

As to `Cc1ncc(CCCN(C)C)cc1Nc1ncc2c(n1)-c1ccc(C(F)(F)F)cc1NC(=S)C2`, the Potency is 20.6 nM (active).

On to `CC(C)(C)c1ccc(S(=O)(=O)Nc2ccc(-n3ccnc3)cc2)cc1`, for which the Potency is 10300 nM (active).

Consider `C[C@@H]1CC[C@]2(C(=O)O)CC[C@]3(C)C(=CCC4[C@]5(C)C(CC[C@]43C)C(C)(C)[C@@H](O)[C@H](O)[C@@H]5O)C2[C@]1(C)O` (some centres undefined), for which the Potency entry was “inactive”.

Take `C=C1CN(Cc2ccc(C(=O)Nc3ccccc3N)cc2)C(=O)c2ccccc21`: the Potency is 517 nM (active).

As for `CC1(C)CC[C@]2(C(=O)O[C@@H]3O[C@H](CO[C@@H]4O[C@H](CO)[C@@H](O)[C@H](O)[C@H]4O)[C@@H](O)[C@H](O[C@@H]4O[C@H](CO)[C@@H](O)[C@H](O)[C@H]4O)[C@H]3O)[C@H](O)C[C@]3(C)C(=CCC4[C@@]5(C)CC[C@H](O[C@@H]6OC[C@@H](O)[C@H](O)[C@H]6O)[C@@](C)(C(=O)O)C5CC[C@]43C)[C@@H]2C1` (some centres undefined), the viability, % of control is 65.4% [at 9.25 µM] (inactive).

Regarding `c1nc(NCC2CCOC2)c2cc(-c3ccc4c(c3)OCO4)ccc2n1` (centres undefined), the Potency was 18400 nM (active).

As for `O=C(/C=C/c1ccc(O)c(O)c1)OC[C@H]1O[C@@H](OC2CCCCC2O)[C@H](O)[C@@H](O)[C@@H]1O` (some centres undefined), the Potency result is “inactive”.

On to `COc1ccc2c(c1)[C@@H]1C[C@]1(C(=O)N1[C@@H]3CC[C@H]1CN(C)C3)Cn1c-2c(C2CCCCC2)c2ccc(C(=O)NS(=O)(=O)N(C)C)cc21`, for which the Potency is 7310 nM (active).

For the compound `O=C(O)c1cccc(C(=O)CCC2OC(n3cnc4c(=O)[nH]cnc43)C(O)C2O)c1` (centres undefined), the Potency entry is “inactive”.

On to `C[C@@H]1O[C@@H](O[C@H]2[C@H](O[C@H]3[C@H](O[C@H]4CC[C@@]5(C=O)C(CC[C@]6(C)C5CC=C5C7CC(C)(C)C[C@@H](O)[C@]7(C)CC[C@]56C)C4(C)C)O[C@H](C(=O)O)[C@@H](O)[C@@H]3O)OC[C@@H](O)[C@@H]2O)[C@H](O)[C@H](O)[C@H]1O` (some centres undefined), for which the viability, % of control is 103% [at 9.25 µM] (inactive).

As for `CO/N=C(/C(=O)N[C@@H]1C(=O)N2C(C(=O)O)=C(CSC(=O)c3ccco3)CS[C@H]12)c1csc(N)n1`, the Potency entry is “inactive”.

Regarding `COc1cc2c(NC3CCN(C(C)C)CC3)nc(N3CCC(F)(F)CC3)nc2cc1OCCCN1CCCC1`, the Potency was 2910 nM (active).

Take `C=C(C)[C@@H]1CC[C@]2(C)CC[C@]3(C)[C@H](CC[C@@H]4[C@@]5(C)CC[C@@H](O)C(C)(C)[C@@H]5CC[C@]43C)[C@@H]12`: the Potency result is “inactive”.

For `OCC(Cc1ccccc1)Nc1nc(Oc2ccc3c(c2)CCC3)nc2c1ncn2Cc1ccc(-c2ccccc2)cc1` (centres undefined), the Potency is 7310 nM (active).

Turning to `COc1cc(C(=O)OC[C@H]2O[C@H](O[C@@]3(CO)O[C@@H](CO)[C@H](O)[C@H]3O)[C@H](O)[C@@H](O)[C@@H]2O)ccc1O`, the Potency entry was “inactive”.

`C=C1CC2[C@@]3(C)C=CC(=O)C(C)(C)C3=C(O)C(=O)[C@@]2(C)C2(C(=O)OC)C(=O)C(C)OC(=O)[C@@]12C` (some centres undefined): the Potency is 10000 nM (active).

In the case of `CC(=O)NC(Cc1ccccc1)C(=O)NC(C(=O)O)C(C)C` (centres undefined), the Potency entry is “inactive”.

Source of the values: PubChem BioAssay (NCATS).
